Data published in the supplement of paper PMC6555819.

Key:
Assay in all cases: PBM binding z-score (relative to random genomic background probes); higher = stronger binding; sequences stand for … in GC…GCGATTGACAGCGTAGAATGAAGG
[1] = system: FXR:RXRa (NR concentration 270 nM, RXRa partner concentration 90 nM)
Outline: (§1)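 Random background probes are the reference for binding z-scores. These scores derive from regression-normalized fluorescence on custom Agilent 4×180K protein-binding microarrays incubated 1 h with ligand-free nuclear receptor dimers. Binding was detected with antibodies against each partner (one per run).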

[2] = system: LXRa:RXRa (NR concentration 270 nM, RXRa partner concentration 90 nM)
Outline: as §1

[3] = system: LXRa homodimer (NR concentration 270 nM)
Outline: as §1

[4] = system: LXRb:RXRa (NR concentration 270 nM, RXRa partner concentration 90 nM)
Outline: as §1

[5] = system: LXRb homodimer (NR concentration 270 nM)
Outline: as §1

[6] = system: PPARa:RXRa (NR concentration 270 nM, RXRa partner concentration 90 nM)
Outline: as §1

[7] = system: PPARg:RXRa (NR concentration 180 nM, RXRa partner concentration 90 nM)
Outline: as §1

[8] = system: PPARg:RXRa 270nM:90nM, anti-RXR (NR concentration 270 nM, RXRa partner concentration 90 nM)
Outline: as §1

[9] = system: PPARg:RXRa 30nM:10nM, anti-RXR (NR concentration 30 nM, RXRa partner concentration 10 nM)
Outline: as §1

[10] = system: PPARg:RXRa 90nM:30nM, anti-RXR (NR concentration 90 nM, RXRa partner concentration 30 nM)
Outline: as §1

[11] = system: PPARg:RXRa DBDmut IVT, anti-RXR (DBD mutation: RXRa K156A/R161A, NR concentration 270 nM, RXRa partner concentration 90 nM)
Outline: as §1

[12] = system: PPARg:RXRa IVT, anti-PPARg (NR concentration 270 nM, RXRa partner concentration 90 nM)
Outline: as §1

[13] = system: PPARg DBDmut:RXRa IVT, anti-PPARg (DBD mutation: PPARg1 K132A/R137A, NR concentration 270 nM, RXRa partner concentration 90 nM)
Outline: as §1

[14] = system: PPARg DBDmut IVT, anti-PPARg (DBD mutation: PPARg1 K132A/R137A, NR concentration 270 nM)
Outline: as §1

[15] = system: PPARg homodimer (NR concentration 180 nM)
Outline: as §1

[16] = system: PXR:RXRa (NR concentration 270 nM, RXRa partner concentration 90 nM)
Outline: as §1

[17] = system: PXR homodimer (NR concentration 270 nM)
Outline: as §1

[18] = system: RARa:RXR (NR concentration 270 nM, RXRa partner concentration 90 nM)
Outline: as §1

[19] = system: RARa homodimer (NR concentration 270 nM)
Outline: as §1

[20] = system: RARb:RXRa (NR concentration 270 nM, RXRa partner concentration 90 nM)
Outline: as §1

Sequence	PBM binding z-score [1]	PBM binding z-score [2]	PBM binding z-score [3]	PBM binding z-score [4]	PBM binding z-score [5]	PBM binding z-score [6]	PBM binding z-score [7]	PBM binding z-score [8]	PBM binding z-score [9]	PBM binding z-score [10]	PBM binding z-score [11]	PBM binding z-score [12]	PBM binding z-score [13]	PBM binding z-score [14]	PBM binding z-score [15]	PBM binding z-score [16]	PBM binding z-score [17]	PBM binding z-score [18]	PBM binding z-score [19]	PBM binding z-score [20]
CCTAGCAGGCCAGGGTCACTCCAGCATTTCGCTT	1.55	1.25	-0.465	1.65	-0.731	2.73	0.332	1.25	-0.559	0.667	0.422	1.18	-1.53	-1.63	1.15	2.12	-0.229	2.93	0.279	2.47
ACTAGCAGGCCAAGTTTGGGCCACTCAAACAAAG	-0.478	-0.716	-0.865	-0.61	-1.23	-0.243	-0.254	-0.685	-0.785	-0.814	0.654	0.241	-1.11	-0.696	-1.66	-0.855	-0.899	-0.593	-1.32	0.466
AGAGTGAGGTTAAGATCAGGGAAACAGAATACAT	2.54	2.17	0.665	2.44	1.09	3.15	1.43	2.13	0.952	1.36	0.514	1.39	0.929	0.933	1.63	1.62	1.51	2.02	1.55	2.38
ATCGAAAGGTCGAGGTCAGTATAGAGAAAGGGAA	5.77	4.62	1.15	4.12	1.14	5.3	4.76	5.12	2.04	4.08	0.84	3.1	1.71	1.29	3.42	4.33	1.7	4.81	2.18	5.1
CGTCGAAGTTCAAGGTAACGTAACAGAAAGCAGC	2.59	2.34	-0.0774	1.38	-0.503	2.51	1.18	1.48	0.235	0.847	-0.377	0.326	0.134	-0.191	0.722	2.28	0.897	1.5	-0.214	3.38
TTACCAACGTGAAAGGTCGTTGATGCACGCCTTG	1.28	1.48	0.436	1.66	-0.169	2.84	2.46	4.26	2.49	4.17	0.0227	1.04	0.702	-0.158	1.27	2.14	0.445	2.24	0.296	1.66
CTCGAAAGGTCGGTTGAGGTAAGTATACGGATAA	1.93	1.41	-0.197	1.28	-0.165	2.34	0.4	0.787	0.0171	0.608	-0.106	0.306	-0.141	0.138	0.476	2.45	0.12	1.54	-0.0404	2.64
ATCGAAAGGTCGCGGTGAGTATAGAGAAAGGGAA	6	4.14	0.362	3.7	0.371	5.23	4.84	4.74	1.65	3.31	0.748	2.76	0.634	0.427	1.87	3.21	0.401	3.63	0.883	4.66
CGAACGAGGGCATGAGTTAATAGCAAATGCCGAT	0.396	0.206	-0.633	0.117	-0.921	1.49	1.64	1.98	0.666	1.58	2.98	2.1	-0.0604	0.0299	-0.39	0.548	0.0291	0.254	-0.352	1.89
CGTCCAAGGGCAAAGGTCAGTGAAGAGATGACGG	4.46	4.17	0.705	3.56	-0.199	5.39	8.11	7.1	5.37	7.34	1.01	4.07	-0.495	-0.877	1.99	4.76	0.541	6.49	0.911	4.78
AGAATGAGGTTCCCAAAGATCAGGGAAACGCTTG	-0.395	-0.315	-0.36	-0.576	-0.694	0.11	0.423	0.0468	0.142	0.0809	0.186	0.311	1.11	0.173	0.224	-0.152	-0.346	0.182	-0.181	-0.0949
TCTTGTACATCAGCAGGTTAAGAAAGCTGGCCAA	0.22	0.475	-0.073	0.542	0.127	0.883	-0.203	1.47	2.81	2.33	1.51	0.722	-0.0534	0.403	-0.0357	0.478	-0.155	0.59	0.183	0.473
TCATACAGGTAAATGCTAGGTGAAAGTCCGATCT	0.695	0.892	0.122	0.729	0.432	1.07	0.609	2.04	3.75	2.83	2.68	1.46	0.656	0.391	0.443	0.585	0.0342	0.804	0.732	0.542
TCTCGGAGGGCACGAAGGTCAGAGCTTTCCAGAG	1.96	2.22	0.0808	1.7	-1.18	2.96	1.3	2.4	1.73	1.99	1.9	2.51	-0.633	-1.03	1.08	3.25	2.26	2.88	-0.387	3.92
CCTACTGGGCCATTCAGAGGTCATTAATCATATG	2.24	3.76	5.48	3.81	0.468	3.74	1.99	2.79	0.44	2.02	4.22	4.37	0.0729	0.0343	2.11	4.17	2.46	3.83	0.0599	2.88
TCTGTTAGGTCAACGATGGTCAGCTAATCTGCTA	4.02	3.8	0.814	2.6	1.88	3.76	2.17	3.13	3.15	3.12	3.53	4	2.9	2.09	2.86	2.43	0.247	3.28	1.58	4.37
ATTCAAAGTTCACTAGGTAACGTAAGATTCAGCT	4.73	5.45	4.42	3.08	1.71	4.44	5.64	5.28	2.03	4.25	2.64	4.4	1.68	2.19	2.66	3.71	3.03	2.9	2.06	4.61
TCTATTAGTTGATTAGCGCAACCGAAACAGCGGA	0.828	0.894	0.314	0.663	0.632	0.774	0.0474	2.11	3.89	2.97	2.41	0.138	0.332	0.505	1.14	0.438	0.358	0.258	1.03	0.252
CCTAGTGGGCCAAAAAGGTCATTGATGCCGATAA	3.3	4.12	3.05	3.87	0.134	4.56	3.16	3.97	1.73	3.24	3.84	4.01	-0.411	-0.658	3.24	4.65	3.02	4.62	1.5	3.94
GCGACTGGGGCATCAGCAGGTTCCCATAACTTAA	-0.761	-0.491	-0.648	0.0504	-1.52	0.27	0.29	0.35	-0.948	-0.176	3.91	2.88	-0.996	-0.982	-0.276	-0.549	-0.571	-0.272	-0.565	0.421
CAAACTAGGCCAAAGGTCAAAGTCGAGCCAACCA	6.1	5.86	4.2	5.75	2.08	7.88	12.3	10.6	11	11.5	7.14	7.78	2.58	1.59	2.88	5.56	0.846	6.35	0.602	5.26
AGAACGAGGGCAATGAGTTAATAGCACGGGTGGC	0.223	0.22	-0.363	-0.11	-0.589	1.34	1.56	1.23	-0.12	0.528	3.29	2.59	0.242	0.395	0.0728	1.43	2.98	0.239	-0.224	2.04
CGTCAAAGTTCAGCTAAGGTAACGTAAAGCACGC	4.58	4.17	1.68	2.31	0.319	3.68	3.16	3.94	1.03	2.96	0.23	1.25	0.517	-0.309	1.44	4	1.56	3.29	1.13	4.65
GCGACTGGGGCAAAGCAGGTTACCGTAAGGTTGG	-0.0896	0.23	-0.658	0.135	-1.45	1.51	0.866	1.45	-0.363	0.645	4.2	3.74	-0.21	-0.572	0.239	0.503	-0.648	1.73	-1.1	0.922
TAGCTTAGGTCATGGGCCAGTATACCACGCGAAC	4.7	3.6	0.14	2.77	0.0949	4.23	2.88	3.21	0.853	2.08	1.43	2.29	0.945	-0.133	1.14	1.82	-0.151	2.69	0.342	4.1
CCTACTGTGCCAAGGTCATTGATCAGTCAAAGCA	3.24	3.74	1.67	3.26	0.681	4.05	3.18	3.78	1.24	2.83	3.52	3.07	-0.148	0.41	2.81	3.87	1.91	3.76	1.37	3.28
TCTTGTAGATCAAGCAGGTGAAGAAAGCCTGAGT	0.239	0.182	-0.332	-0.145	-0.467	0.527	-0.404	1.19	2.61	2.07	1.7	0.945	0.265	-0.33	-0.0595	0.043	-0.139	0.061	-0.384	-0.159
CGAACTAGGTCATCCAGGGCAGTGAATACATTGA	4.8	3.06	0.45	2.11	-0.0808	5.08	7.91	6.54	4.15	5.95	8.06	8.48	5.35	1.78	2.66	2.66	1.95	2.47	0.454	4.29
